This is an account of results in the supplement of paper PMC6522484.

Molecules are shown by their SMILES. ± gives the standard deviation of the averaged measurements.

Test [1] concerns DLD1. Kind of test: cell viability (CellTiter-Glo) relative to plate median (fraction of plate median); higher = more viable cells. Particulars: 5 µM; treatment time 24 h; reporter: 7TFP. The essentials:
(§1)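 Stable lentiviral TCF/Wnt firefly luciferase reporters (7TFP or TCF4/Wnt) were present in the colorectal cancer cell lines used. These cells received library compounds at a final 5 µM for 24 h, and parallel plates were read for firefly luciferase or CellTiterGlo luminescence. Each well was normalised to the plate median, and the value reported is the mean of two independent replicates.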

The subject of the next test is HCT116. Described as above. Particulars: 5 µM; treatment time 24 h; reporter: TCF4/Wnt. The method in brief:
as §1

The test system of test [2] is SW480. Described as above. The following applies: 5 µM; treatment time 24 h; reporter: 7TFP. The method in brief: as §1
For test [3], the system named is DLD1. Kind of test: TCF/Wnt firefly luciferase reporter signal relative to plate median (fraction of plate median); higher = higher Wnt reporter signal. The following applies: 5 µM; treatment time 24 h; reporter: 7TFP. The method in brief: as §1
In test [4] the test system is SW480. The description is as above. Particulars: 5 µM; treatment time 24 h; reporter: 7TFP. The method in brief:
as §1

`C/C=C(\CO)C(=O)O[C@H]1[C@H](O)[C@@H](C(=O)OC)O[C@@H]2C[C@H]3O[C@@H](n4cnc5c(N)ncnc54)[C@H](OC)[C@H]3O[C@]21O` [Herbicidin A]: the cell viability was 1.06 ± 0.014 with DLD1 [1], 0.843 ± 0.045 in the test on HCT116 and 0.982 ± 0.054 with SW480 [2]. Also, the “TCF/Wnt firefly luciferase reporter signal” value came to 0.933 ± 0.095 in the test with DLD1 [3] and 0.898 ± 0.064 in the test on SW480 [4].
Turning to `COc1ccc2c(c1OC)OC[C@@H](c1ccc(OC)c(OC)c1OC)C2`, the results for the cell viability in the test with DLD1 [1], with HCT116 and in the test with SW480 [2] were 1.01 ± 0.069, 1.1 ± 0.099 and 1.06 ± 0.035, respectively. For the same compound, the “TCF/Wnt firefly luciferase reporter signal” value in the test on DLD1 [3] was determined as 1.04 ± 0.09; in the test with SW480 [4] it was 0.961 ± 0.055.
On to `C=CC(C1=CC(=O)C(OC)=CC1=O)c1ccc(OC)cc1` (stereo not given), for which the cell viability in the test with DLD1 [1] was determined as 1.06 ± 0.035; with HCT116 it was 1.13 ± 0.085; in the test on SW480 [2], 1.03 ± 0.054. Besides, the “TCF/Wnt firefly luciferase reporter signal” value amounted to 0.988 ± 0.059 with DLD1 [3] and 1 ± 0.11 in the test with SW480 [4].
`CC1=C(/C=C/C(C)=C/C=C/C(C)=C/C=C/C=C(C)/C=C/C=C(C)/C=C/C2=C(C)C(=O)CCC2(C)C)C(C)(C)CCC1=O` [CANTHAXANTHIN (euglenanone)]: the cell viability with DLD1 [1] turned out to be 1 ± 0.021; in the test with HCT116 it was 0.899 ± 0.067; in the test on SW480 [2], 1.06. The results for the “TCF/Wnt firefly luciferase reporter signal” value in the test on DLD1 [3] and in the test on SW480 [4] were 1.115 ± 0.0071 and 1.17 ± 0.014, respectively.
The corresponding values for `CCOC(=O)OC(C)OC(=O)[C@@H]1N2C(=O)[C@@H](NC(=O)[C@H](N)c3ccccc3)[C@H]2SC1(C)C` (stereo not given in full) are 1.05 ± 0.014, 1.01 ± 0.071, 1.01 ± 0.014, 1.09 ± 0.12 and 1.08 ± 0.035.
For `Cc1c(N(C)CS(=O)(=O)O)c(=O)n(-c2ccccc2)n1C`, the cell viability in the test with DLD1 [1] was 1.04 ± 0.014; in the test with HCT116, 0.968 ± 0.035; in the test on SW480 [2], 1.06 ± 0.085. Also, the “TCF/Wnt firefly luciferase reporter signal” value in the test with DLD1 [3] worked out at 0.969 ± 0.059; in the test with SW480 [4] it was 1.04 ± 0.059.
For `COc1ccc2c(c1)CC[C@@H]1[C@@H]2CC[C@]2(C)[C@@H](O)CC[C@@H]12`, the cell viability in the test on DLD1 [1] came out at 0.928 ± 0.093; with HCT116, 0.953 ± 0.15; with SW480 [2], 1 ± 0.064. For the same compound, the “TCF/Wnt firefly luciferase reporter signal” value turned out to be 0.885 ± 0.18 in the test with DLD1 [3] and 0.969 ± 0.16 with SW480 [4].
In the case of `CC1(C)O[C@@H]2C[C@H]3[C@@H]4CCC5=CC(=O)C=C[C@]5(C)[C@@]4(F)[C@@H](O)C[C@]3(C)[C@]2(C(=O)CO)O1`, the cell viability was found to be 0.955 ± 0.027 with DLD1 [1], 0.965 ± 0.024 with HCT116 and 1.03 ± 0.042 with SW480 [2]. For the same compound, the “TCF/Wnt firefly luciferase reporter signal” value in the test with DLD1 [3] was 1.09 ± 0.021; in the test with SW480 [4], 0.951 ± 0.051.
The matching figures for `C[C@@H]1O[C@@H](O[C@H]2[C@H](Oc3cc(O)c4c(=O)cc(-c5ccc(O)cc5)oc4c3)O[C@H](CO)[C@@H](O)[C@@H]2O)[C@H](O)[C@H](O)[C@H]1O`: 1.04 ± 0.035, 1.03 ± 0.054, 0.98 ± 0.015, 0.989 ± 0.013 and 1.02 ± 0.079.
`CC(=O)O[C@@H]1CO[C@H]2O[C@H]3[C@@H](C(C=O)=C[C@H](O)[C@@H]4C5=C(C(C)C)CC[C@]5(C)CC[C@@]34C)[C@@]2(O)C1=O` [Striatal B]: the cell viability in the test with DLD1 [1] stood at 1 ± 0.17; with HCT116, 0.89 ± 0.16; with SW480 [2], 1.05 ± 0.021. The results for the “TCF/Wnt firefly luciferase reporter signal” value with DLD1 [3] and with SW480 [4] were 1 ± 0.16 and 1.025 ± 0.0071, respectively.
Regarding `COc1ccc(-c2oc3cc(OC)c(OC)c(OC)c3c(=O)c2OC)cc1OC`, the figures for the cell viability in the test on DLD1 [1], in the test on HCT116 and with SW480 [2] were 0.952 ± 0.028, 1.1 ± 0.014 and 1.06 ± 0.092, respectively. Moreover, the “TCF/Wnt firefly luciferase reporter signal” value was determined as 0.986 ± 0.049 in the test with DLD1 [3] and 1.06 ± 0.17 in the test on SW480 [4].
The matching figures for `CC12CCC3c4ccc(OCc5ccccc5)cc4CCC3C1C[C@@H](O)[C@@H]2O` (stereo not given in full): 1.08 ± 0.085, 0.992 ± 0.026, 1.01, 0.95 ± 0.14 and 0.993 ± 0.025.
With `CC(=O)Nc1cc2nc3ccccc3oc-2cc1=O` [N-Acetylquestiomycin A], the cell viability worked out at 0.985 ± 0.092 in the test on DLD1 [1], 1.1 ± 0.057 with HCT116 and 1.06 ± 0.087 in the test with SW480 [2]. In addition, the “TCF/Wnt firefly luciferase reporter signal” value in the test with DLD1 [3] was 1.24 ± 0.12; in the test on SW480 [4], 1.145 ± 0.0071.
The matching figures for `CC(C)C[C@@H]1NC(=O)[C@H](C)NC1=O` [cyclo(alanylleucyl)]: 0.998 ± 0.046, 1.02 ± 0.11, 0.998 ± 0.045, 0.994 ± 0.0028 and 0.987 ± 0.1.
